# Laboratory results: PubChem BioAssay (NCATS)
# Records with an inconclusive call do not appear. Entries that show only a call come without a potency. Activity calls are given as the source filed them. Calls come from the whole dose curve; as a rule, active = well fitted inhibition curve with a large enough effect; inconclusive = small, poorly fitted or top-dose-only effect; inactive = flat fitted curve, though single readings scatter.
# Biological target: Glutathione peroxidase 1 (Homo sapiens) (UniProt P07203)
# Sequence (P07203 whole entry, looked up): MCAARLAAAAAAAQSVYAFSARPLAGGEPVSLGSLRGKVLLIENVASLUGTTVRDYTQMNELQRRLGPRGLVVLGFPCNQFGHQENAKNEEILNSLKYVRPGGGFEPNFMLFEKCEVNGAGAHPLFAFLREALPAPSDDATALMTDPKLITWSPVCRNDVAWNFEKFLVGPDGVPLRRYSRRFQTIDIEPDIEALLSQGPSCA
# Assay: Primary qHTS Assay for Inhibitors of Recombinant Selenoprotein Glutathione Peroxidase 1 (GPX1) (AID 1845191)
# Settings: recombinant GPX1, GR-coupled NADPH fluorescence, 15 min; series mostly up to 48.8 µM
# In short: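 Recombinant GPX1 (10 nM final) was preincubated with compound for 30 min at room temperature, then reacted with 1 mM GSH, 0.5 mM CHP, 0.5 mM NADPH and 100 nM glutathione reductase; NADPH fluorescence (340/450 nm) was read at 0 and 15 min.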
# Note: nearly all actives have a fitted effect of over 65% in size.
Compound,Potency,"activity, negative = inhibition"
Cc1cc(O)cc2c1O[C@](C)(CCC[C@H](C)CCC[C@H](C)CCCC(C)C)CC2,inactive,–
CCN(CC)CCNC(C(=O)OCCC(C)C)c1ccccc1 (centres undefined),inactive,–
CC(C)(C)c1onc(OCP(=O)(O)O)c1CC(N)C(=O)O (centres undefined),inactive,–
COc1ccccc1O,inactive,–
O=C(O)Cc1sc(-c2ccccc2)nc1-c1ccc(Cl)cc1,inactive,–
COc1ccc2cc1Oc1cc3c(cc1OC)CC[N+](C)(C)[C@H]3Cc1ccc(cc1)Oc1c(OC)c(OC)cc3c1[C@@H](C2)[N+](C)(C)CC3,inactive,–
NCC(=O)CCC(=O)O,inactive,–
O=c1[nH]c(=O)c2[nH]c(=O)[nH]c2[nH]1,–,-12.4% [at 9.52 µM] (inactive)
c1ccc2c(CC3=NCCN3)cccc2c1,inactive,–
C[C@@H](O)[C@H](N)C(=O)O,inactive,–
O=Cc1ccccc1C=O,inactive,–
C[C@@H]1CCN(C(=O)[C@H](CCCN=C(N)N)NS(=O)(=O)c2cccc3c2NC[C@H](C)C3)[C@@H](C(=O)O)C1,inactive,–
O=C1c2c(O)cccc2Cc2cccc(O)c21,inactive,–
CN(N=O)C(=O)N[C@@H]1[C@@H](O)[C@H](O)[C@@H](CO)O[C@@H]1O,inactive,–
CCCCCCCCCCCCCCCCCCOCC(O)CO (centres undefined),inactive,–
N[C@@H](CSCCCO)C(=O)O,inactive,–

Compound,Potency,"activity, negative = inhibition"
NCCNCCNCCN,inactive,–
CCCCCCCCCCCCOS(=O)(=O)O,inactive,–
Cn1cc[nH]c1=S,inactive,–
NC(=O)c1ncn([C@@H]2O[C@H](CO)[C@@H](O)[C@H]2O)c1N,inactive,–
CC(O)COc1ccccc1 (centres undefined),inactive,–
Oc1cccc(O)c1,inactive,–
CC[C@@]1(c2ccccc2)NC(=O)N(C)C1=O,inactive,–
O=C(O)[C@H](O)c1ccccc1,inactive,–
NS(=O)(=O)c1cc2c(cc1C(F)(F)F)NC(Cc1ccccc1)NS2(=O)=O (centres undefined),inactive,–
C[C@H](N)[C@H](O)c1cccc(O)c1,inactive,–
NC(=O)N/N=C/c1ccc([N+](=O)[O-])o1,inactive,–
CCCCOC(=O)c1ccc(O)cc1,inactive,–
Oc1ccc(C(O)CNCCCCCCNCC(O)c2ccc(O)c(O)c2)cc1O (centres undefined),inactive,–
CC(=O)Oc1c(C)c(C)c2c(c1C)CC[C@@](C)(CCC[C@H](C)CCC[C@H](C)CCCC(C)C)O2,inactive,–
CCCOC(=O)c1ccccc1,inactive,–
CCCCN(CCCC)CCCOC(=O)c1ccc(N)cc1,inactive,–

# Biological target: Phospholipid hydroperoxide glutathione peroxidase GPX4 (Homo sapiens) (UniProt P36969)
# Sequence (P36969 whole entry, looked up): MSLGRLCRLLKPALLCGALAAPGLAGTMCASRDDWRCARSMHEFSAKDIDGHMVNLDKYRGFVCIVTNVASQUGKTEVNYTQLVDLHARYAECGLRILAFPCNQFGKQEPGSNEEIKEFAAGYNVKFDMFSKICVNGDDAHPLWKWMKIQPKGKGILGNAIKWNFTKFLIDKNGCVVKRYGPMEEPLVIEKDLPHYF
# Assay: Primary qHTS Assay for Inhibitors of Recombinant Selenoprotein Glutathione Peroxidase 4 (GPX4) (AID 1845192)
# Settings: recombinant GPX4, GR-coupled NADPH fluorescence, 15 min; series mostly up to 50 µM
# In short: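 GR-coupled readout: 100 nM GR, 1 mM GSH, 0.5 mM NADPH; NADPH fluorescence (ex 340/em 450 nm) read at t=0 and after 15 min RT. GPX4 200 nM, preincubated 30 min with compound; substrate 0.5 mM CHP.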
Compound,Potency,"activity change, negative = inhibition"
Cc1cc(O)cc2c1O[C@](C)(CCC[C@H](C)CCC[C@H](C)CCCC(C)C)CC2,inactive,–
CCN(CC)CCNC(C(=O)OCCC(C)C)c1ccccc1 (centres undefined),inactive,–
CC(C)(C)c1onc(OCP(=O)(O)O)c1CC(N)C(=O)O (centres undefined),inactive,–
COc1ccccc1O,inactive,–
O=C(O)Cc1sc(-c2ccccc2)nc1-c1ccc(Cl)cc1,inactive,–
COc1ccc2cc1Oc1cc3c(cc1OC)CC[N+](C)(C)[C@H]3Cc1ccc(cc1)Oc1c(OC)c(OC)cc3c1[C@@H](C2)[N+](C)(C)CC3,inactive,–
NCC(=O)CCC(=O)O,inactive,–
O=c1[nH]c(=O)c2[nH]c(=O)[nH]c2[nH]1,–,-16.1% [at 9.73 µM] (inactive)
c1ccc2c(CC3=NCCN3)cccc2c1,inactive,–
C[C@@H](O)[C@H](N)C(=O)O,inactive,–
O=Cc1ccccc1C=O,inactive,–
C[C@@H]1CCN(C(=O)[C@H](CCCN=C(N)N)NS(=O)(=O)c2cccc3c2NC[C@H](C)C3)[C@@H](C(=O)O)C1,inactive,–
O=C1c2c(O)cccc2Cc2cccc(O)c21,inactive,–
CN(N=O)C(=O)N[C@@H]1[C@@H](O)[C@H](O)[C@@H](CO)O[C@@H]1O,inactive,–
CCCCCCCCCCCCCCCCCCOCC(O)CO (centres undefined),inactive,–
N[C@@H](CSCCCO)C(=O)O,inactive,–

Compound,Potency,"activity change, negative = inhibition"
NCCNCCNCCN,inactive,–
CCCCCCCCCCCCOS(=O)(=O)O,inactive,–
Cn1cc[nH]c1=S,inactive,–
NC(=O)c1ncn([C@@H]2O[C@H](CO)[C@@H](O)[C@H]2O)c1N,inactive,–
CC(O)COc1ccccc1 (centres undefined),inactive,–
Oc1cccc(O)c1,inactive,–
CC[C@@]1(c2ccccc2)NC(=O)N(C)C1=O,inactive,–
O=C(O)[C@H](O)c1ccccc1,inactive,–
NS(=O)(=O)c1cc2c(cc1C(F)(F)F)NC(Cc1ccccc1)NS2(=O)=O (centres undefined),inactive,–
C[C@H](N)[C@H](O)c1cccc(O)c1,inactive,–
NC(=O)N/N=C/c1ccc([N+](=O)[O-])o1,inactive,–
CCCCOC(=O)c1ccc(O)cc1,inactive,–
Oc1ccc(C(O)CNCCCCCCNCC(O)c2ccc(O)c(O)c2)cc1O (centres undefined),inactive,–
CC(=O)Oc1c(C)c(C)c2c(c1C)CC[C@@](C)(CCC[C@H](C)CCC[C@H](C)CCCC(C)C)O2,inactive,–
CCCOC(=O)c1ccccc1,inactive,–
CCCCN(CCCC)CCCOC(=O)c1ccc(N)cc1,inactive,–
